Laboratory results as given in PubChem BioAssay (EPA / NIEHS).
Records with an inconclusive call do not appear. Active and inactive are the calls of the source. Rule for the calls, unless noted: active = hit-call score of the fitted dose curve at least 0.9, where 1 is the maximum; inconclusive = response in the unintended direction; inactive = score below 0.9.

How the values were obtained:
[1] = Tanguay_ZF_120hpf_JAW_legacy: (Legacy) Oregon State University Tanguay Lab 120 Hour Post-fertilization zebrafish Assay for Jaw Malformation (AID 2283638);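 for AC50: active means more embryos with jaw malformation than DMSO controls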
Summary of the method: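 Tropical 5D wild-type embryos, dechorionated with pronase at 4 hpf, were placed singly per well at 6 hpf and statically exposed at 28C until 120 hpf (0.64% DMSO final). Jaw malformation scored as present/absent by brightfield microscopy at 120 hpf, analyzed relative to DMSO.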

[2] = Tanguay_ZF_120hpf_PE_legacy: (Legacy) Oregon State University Tanguay Lab 120 Hour Post-fertilization zebrafish Assay for Pericardial Edema (AID 2283640);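 for AC50: potency for increased incidence of pericardial edema versus DMSO baseline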
Summary of the method: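 Tropical 5D wild-type zebrafish embryos were exposed statically to 120 hpf at 28C, sealed and foil-covered, in 0.64% DMSO final. Pericardial edema was scored present/absent by brightfield microscopy; dead embryos were not scored.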

[3] = Tanguay_ZF_120hpf_BRAI_legacy: (Legacy) Oregon State University Tanguay Lab 120 Hour Post-fertilization zebrafish Assay for Brain Malformation (AID 2283641)
Summary of the method: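 Tropical 5D wild-type zebrafish embryos were exposed statically in sealed, foil-covered plates at 28C until 120 hpf, with 0.64% (vol/vol) final DMSO. Brain malformation was scored present/absent by brightfield microscopy, relative to DMSO baseline.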

[4] = Tanguay_ZF_120hpf_SOMI_legacy: (Legacy) Oregon State University Tanguay Lab 120 Hour Post-fertilization zebrafish Assay for Somite Malformation (AID 2283647)
Summary of the method: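 Tropical 5D wild-type zebrafish embryos, dechorionated with pronase at 4 hpf, were placed singly at 6 hpf and statically exposed until 120 hpf at 28C in 0.64% DMSO. Somite malformation was scored present/absent by brightfield microscopy versus DMSO.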

[5] = Tanguay_ZF_120hpf_PFIN_legacy: (Legacy) Oregon State University Tanguay Lab 120 Hour Post-fertilization zebrafish Assay for Pectoral Fin Malformation (AID 2283648);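 note: each larva judged yes or no for fin defect by brightfield with dead larvae skipped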
Summary of the method: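 Tropical 5D wild-type embryos, dechorionated with pronase at 4 hpf, were placed singly in wells at 6 hpf and statically exposed until 120 hpf at 28C, sealed and dark, with 0.64% (vol/vol) final DMSO; pectoral fin malformation scored present/absent.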

[6] = Tanguay_ZF_120hpf_CFIN_legacy: (Legacy) Oregon State University Tanguay Lab 120 Hour Post-fertilization zebrafish Assay for Caudal Fin Malformation (AID 2283649)
Summary of the method: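 Tropical 5D wild-type embryos, dechorionated with pronase at 4 hpf, were placed singly in wells at 6 hpf and statically exposed to compound at 28C until 120 hpf (0.64% DMSO). Caudal fin malformation was scored present/absent by brightfield microscopy.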

[7] = Tanguay_ZF_120hpf_PIG_legacy: (Legacy) Oregon State University Tanguay Lab 120 Hour Post-fertilization zebrafish Assay for Pigmentation Malformation (AID 2283650)
Summary of the method: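 Tropical 5D wild-type zebrafish embryos, dechorionated with pronase at 4 hpf, were exposed singly from 6 hpf to 120 hpf statically at 28C in sealed, dark plates with 0.64% DMSO; pigmentation scored present/absent by brightfield microscopy, fitted against DMSO.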

[8] = Tanguay_ZF_120hpf_CIRC_legacy: (Legacy) Oregon State University Tanguay Lab 120 Hour Post-fertilization zebrafish Assay for Circulatory Malformation (AID 2283651)
Summary of the method: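 Using wild-type Tropical 5D zebrafish, we exposed dechorionated embryos from 6 to 120 hpf in embryo medium with 0.64% DMSO. Circulatory defects were scored as present or absent; 5uM trimethyltin chloride served as positive control.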

[9] = Tanguay_ZF_120hpf_TRUN_legacy: (Legacy) Oregon State University Tanguay Lab 120 Hour Post-fertilization zebrafish Assay for Truncated Body (AID 2283655)
Summary of the method: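 Tropical 5D wild-type embryos, dechorionated with pronase at 4 hpf, were placed singly in wells at 6 hpf and statically exposed at 28C until 120 hpf, final DMSO 0.64%. Truncated body was scored present/absent by brightfield microscopy.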

[10] = Tanguay_ZF_120hpf_NC_legacy: (Legacy) Oregon State University Tanguay Lab 120 Hour Post-fertilization zebrafish Assay for Notochord and Tail Malformation (AID 2283656)
Summary of the method: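 Dechorionated 5D zebrafish, 1/well from 6 hpf; static exposure to 120 hpf, 28C, sealed, dark; final DMSO 0.64% v/v. NC scored binary (present/absent); dead embryos not scored. Fit vs DMSO baseline, gain direction.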

[11] = Tanguay_ZF_120hpf_TR_legacy: (Legacy) Oregon State University Tanguay Lab 120 Hour Post-fertilization zebrafish Assay for Touch Response (AID 2283667)
Summary of the method: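 Tropical 5D wild-type zebrafish embryos were exposed statically in sealed, foil-covered plates at 28C until 120 hpf, with 0.64% (vol/vol) final DMSO. Touch response was scored as present or absent; embryos that died were not scored.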

[12] = read-out: kallikrein-3 (KLK3), KLK3 (gene 354); assay: LTEA_HepaRG_KLK3: Life Technologies and Expression Analysis (LTEA) Assay for kallikrein-3 (KLK3) using HepaRG (AID 2283652; active = hit-call score of the fitted dose curve at least 0.9, where 1 is the maximum; inactive = score below 0.9); conditions: mRNA level, 48 h; actives raise or lower the signal
Summary of the method: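 Differentiated human HepaRG cells in serum-free induction medium exposed 48 h in duplicate, eight-point half-log series from 100 uM in 0.5% DMSO. KLK3 mRNA by qRT-PCR, normalised to ACTB, GAPDH, POLR2A; bidirectional fit versus DMSO.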

[13] = read-out: solute carrier (SLC22A6), SLC22A6 (gene 9356); assay: LTEA_HepaRG_SLC22A6: Life Technologies and Expression Analysis (LTEA) Assay for solute carrier (SLC22A6) using HepaRG (AID 2283653; active = hit-call score of the fitted dose curve at least 0.9, where 1 is the maximum; inactive = score below 0.9); conditions: mRNA level, 48 h; actives raise or lower the signal
Summary of the method: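 Differentiated human HepaRG cells were exposed for 48 h in serum-free induction medium to eight concentrations (top 100 uM, half-log steps, 0.5% DMSO), in duplicate. SLC22A6 mRNA was quantified by qRT-PCR, normalised to ACTB, GAPDH and POLR2A, and fitted bidirectionally against DMSO.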

[14] = Tanguay_ZF_120hpf_SWIM_legacy: (Legacy) Oregon State University Tanguay Lab 120 Hour Post-fertilization zebrafish Assay for Swim Bladder Malformation (AID 2283654);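 note: swim bladder malformation in each larva scored yes or no under brightfield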
Summary of the method: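 Dechorionated Tropical 5D wild-type embryos, placed singly from 6 hpf, were statically exposed at 28C to 120 hpf with 0.64% DMSO final; swim bladder malformation was scored present/absent by brightfield microscopy, gain of signal relative to DMSO controls.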

[15] = read-out: solute carrier (SLC10A1), SLC10A1 (gene 6554); assay: LTEA_HepaRG_SLC10A1: Life Technologies and Expression Analysis (LTEA) Assay for solute carrier (SLC10A1) using HepaRG (AID 2283657; active = hit-call score of the fitted dose curve at least 0.9, where 1 is the maximum; inactive = score below 0.9); conditions: mRNA level, 48 h; actives raise or lower the signal
Summary of the method: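 Differentiated HepaRG cells were plated 48 h, then exposed in serum-free induction medium for 48 h to 8 concentrations (top 100 uM, half-log steps, 0.5% DMSO). SLC10A1 mRNA was quantified by qRT-PCR normalized to ACTB, GAPDH, POLR2A; bidirectional fit versus DMSO.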

[16] = read-out: matrix metalloproteinase-1 (MMP1), MMP1 (gene 4312); assay: LTEA_HepaRG_MMP1: Life Technologies and Expression Analysis (LTEA) Assay for matrix metalloproteinase-1 (MMP1) using HepaRG (AID 2283658; active = hit-call score of the fitted dose curve at least 0.9, where 1 is the maximum; inactive = score below 0.9); conditions: mRNA level, 48 h; actives raise or lower the signal
Summary of the method: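 Differentiated HepaRG cells, plated 48 h then switched to serum-free induction medium, were exposed in duplicate for 48 h to eight half-log concentrations up to 100 uM in 0.5% DMSO; MMP1 mRNA measured by qRT-PCR, normalized to ACTB, GAPDH, POLR2A.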

[17] = read-out: Cytochrome P450 (CYP24A1_1), CYP24A1 (gene 1591); assay: LTEA_HepaRG_CYP24A1_1: Life Technologies and Expression Analysis (LTEA) Assay for Cytochrome P450 (CYP24A1_1) using HepaRG (AID 2283671; active = hit-call score of the fitted dose curve at least 0.9, where 1 is the maximum; inactive = score below 0.9); conditions: mRNA level, 48 h; actives raise or lower the signal
Summary of the method: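 HepaRG, 48 h exposure, 8-pt half-log series from 100 uM in 0.5% DMSO, duplicates. Readout: TaqMan qRT-PCR of CYP24A1 mRNA, housekeeping-normalized (ACTB/GAPDH/POLR2A). Bidirectional curve fit vs DMSO baseline.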

[18] = test system: Thyroperoxidase (TPO), gene 54314; assay: CCTE_Simmons_AUR_rTPO: CCTE's Amplex UltraRed Assay for Thyroperoxidase (TPO) Inhibition, Simmons Lab (AID 2283662);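 note: potency for loss of signal meaning inhibition of peroxidase activity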
Summary of the method: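 Endpoint is decreased Amplex UltraRed fluorescence after a 30-min, 37C reaction of rat thyroid microsomes with 300 uM H2O2. Eight test concentrations (5 nM–87.5 uM final) in 0.5% DMSO, three biological replicates each.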

[19] = CCTE_Simmons_CellTiterGLO_HEK293T: Viability Assessment in CCTE's Assays for Thyroperoxidase (TPO) Inhibition, Simmons Lab (AID 2283665);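 for AC50: cells exposed to compound for 24 h before readout; actives reduce ATP signal below DMSO vehicle meaning cytotoxicity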
Summary of the method: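 Cytotoxicity counter-screen: human HEK293T cells in low-serum (1% FBS) medium receive test chemical, 5 nM to 87.5 uM final, for 24 h; ATP is quantified by luciferase luminescence.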

[20] = Tanguay_ZF_120hpf_OTIC_legacy: (Legacy) Oregon State University Tanguay Lab 120 Hour Post-fertilization zebrafish Assay for Otic Vesicle Malformation (AID 2283639)
Summary of the method: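 Otic vesicle malformation is read as a yes/no morphology call at 120 hpf. Exposure is static at 28C with 0.64% (vol/vol) DMSO; embryos that die are excluded from non-mortality endpoints.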

[As]#[In]
outcome [1]: inactive | outcome [2]: inactive | outcome [3]: inactive | outcome [4]: inactive | outcome [5]: inactive | outcome [6]: inactive | outcome [7]: inactive | outcome [8]: inactive | outcome [9]: inactive | outcome [10]: inactive | outcome [11]: inactive

C1=Cc2cccc3cccc1c23
outcome [1]: inactive | outcome [2]: inactive | outcome [3]: inactive | outcome [4]: inactive | outcome [5]: inactive | outcome [6]: inactive | outcome [7]: inactive | outcome [8]: inactive | outcome [12]: inactive | outcome [13]: inactive | outcome [14]: inactive | outcome [9]: inactive | outcome [10]: inactive | outcome [15]: inactive | outcome [16]: inactive | outcome [11]: inactive | outcome [17]: inactive

N#CC(Br)Br
outcome [1]: inactive | outcome [2]: inactive | outcome [3]: inactive | outcome [4]: inactive | outcome [5]: inactive | outcome [6]: inactive | outcome [8]: inactive | outcome [9]: inactive | outcome [10]: inactive | outcome [11]: inactive

CC(C)N(Cc1ccccc1)C(=O)C(C)(C)C
outcome [1]: inactive | outcome [2]: inactive | outcome [3]: inactive | outcome [4]: inactive | outcome [5]: inactive | outcome [6]: inactive | outcome [8]: inactive | outcome [14]: inactive | outcome [9]: inactive | outcome [10]: inactive | outcome [11]: inactive

Oc1ccc2ccc3cccc4ccc1c2c34
AC50 [1]: 46.8 µM (active) | AC50 [2]: 50.4 µM (active) | AC50 [3]: 46.1 µM (active) | AC50 [4]: 18.4 µM (active) | AC50 [5]: 12.2 µM (active) | AC50 [6]: 12.4 µM (active) | AC50 [7]: 44 µM (active) | outcome [8]: inactive | AC50 [14]: 48.3 µM (active) | AC50 [9]: 46.5 µM (active) | AC50 [10]: 11 µM (active) | AC50 [18]: 10.9 µM (active) | AC50 [19]: 10.8 µM (active) | AC50 [11]: 44.1 µM (active)

O=P(OCCCl)(OCCCl)OCCCl
outcome [1]: inactive | outcome [20]: inactive | outcome [3]: inactive | outcome [4]: inactive | outcome [5]: inactive | outcome [6]: inactive | outcome [7]: inactive | outcome [9]: inactive

CC(C)(OOC(C)(C)c1ccccc1)c1ccccc1
outcome [1]: inactive | outcome [2]: inactive | outcome [3]: inactive | outcome [4]: inactive | outcome [5]: inactive | outcome [6]: inactive | outcome [7]: inactive | outcome [8]: inactive | outcome [9]: inactive | outcome [10]: inactive | outcome [11]: inactive

CN(C)C(=O)Nc1ccc(Cl)cc1
outcome [1]: inactive | outcome [2]: inactive | outcome [3]: inactive | outcome [4]: inactive | outcome [5]: inactive | outcome [6]: inactive | outcome [7]: inactive | outcome [8]: inactive | outcome [12]: inactive | outcome [13]: inactive | outcome [9]: inactive | outcome [10]: inactive | outcome [15]: inactive | outcome [16]: inactive | AC50 [18]: 21.7 µM (active) | outcome [19]: inactive | outcome [11]: inactive | outcome [17]: inactive

O=C(O)C1C2CCC(O2)C1C(=O)O (centres undefined)
outcome [1]: inactive | outcome [2]: inactive | outcome [4]: inactive | outcome [5]: inactive | outcome [6]: inactive | outcome [8]: inactive | outcome [10]: inactive

Nc1ccc(N=Nc2ccccc2)cc1
outcome [1]: inactive | AC50 [2]: 25.6 µM (active) | outcome [3]: inactive | outcome [4]: inactive | outcome [5]: inactive | outcome [8]: inactive | outcome [9]: inactive | AC50 [18]: 2.53 µM (active) | AC50 [19]: 40.2 µM (active) | outcome [11]: inactive

Clc1ccc(C(c2ccc(Cl)cc2)C(Cl)Cl)cc1
outcome [1]: inactive | outcome [2]: inactive | outcome [8]: inactive | outcome [14]: inactive | outcome [9]: inactive | outcome [10]: inactive | outcome [11]: inactive
